Measured values published in PubChem BioAssay (NCI).
Where “and” joins values, the source holds several entries; their conditions need not be identical. Identical values can stand only once. Compounds without any hit were thinned out: in the full panel of roughly 79,000, 15% have a hit. The source holds several records for some structures; these can differ, active in one and inactive in another. Calls of active or inactive are those of the source. Cut-off read from the data, not from the text of the source: active = growth inhibition above about 70%; inactive = the rest.

Legend:
[1] = NCI Yeast Anticancer Drug Screen. Data for the rad50 strain (AID 155);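 note: 0% = growth of vehicle-only cultures of the same strain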; details: S. cerevisiae rad50 strain growth inhibition, stronger effect = higher value
Outline: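 Growth of the mutant yeast was measured after compound exposure and referenced to vehicle-treated cultures.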

[2] = NCI Yeast Anticancer Drug Screen. Data for the mec2-1 strain (AID 157); details: S. cerevisiae mec2-1 strain, stronger effect = higher value
Outline: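 Cells of the genetically defined mec2-1 yeast strain are incubated with test compound. Inhibition of growth is calculated against vehicle-treated controls.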

[3] = NCI Yeast Anticancer Drug Screen. Data for the sgs1 mgt1 strain (AID 161);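 note: 0% = growth of cultures given vehicle only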; details: S. cerevisiae sgs1 mgt1 strain, stronger effect = higher value
Outline: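 Mutant yeast exposed to compound; growth scored against vehicle-only wells.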

[4] = NCI Yeast Anticancer Drug Screen. Data for the cln2 rad14 strain (AID 165);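 note: 0% = growth equal to vehicle treated cultures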; details: S. cerevisiae cln2 rad14 strain, stronger effect = higher value
Outline: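 The screen exposed genetically defined yeast (cln2 rad14) to test compounds and scored growth inhibition relative to vehicle-treated controls.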

[5] = NCI Yeast Anticancer Drug Screen. Data for the bub3 strain (AID 167); details: S. cerevisiae bub3 mutant strain, stronger effect = higher value
Outline: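 Whole-cell yeast assay. The mutant strain was incubated with compounds, and growth inhibition was determined by comparison with vehicle-treated cells.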

[6] = NCI Yeast Anticancer Drug Screen. Data for the wt2 strain (AID 169);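 note: 0% = growth of vehicle-treated yeast cultures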; details: S. cerevisiae wt2 strain growth inhibition, stronger effect = higher value
Outline: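 Steps: yeast strain treated with compound; growth recorded; inhibition calculated relative to cultures given vehicle alone.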

[7] = NCI Yeast Anticancer Drug Screen. Data for the mlh1 rad18 strain (AID 175); details: S. cerevisiae mlh1 rad18 strain growth inhibition, stronger effect = higher value
Outline: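 Compound-treated yeast growth, normalised to vehicle controls. Strain bears defined DNA repair mutations.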

[8] = at 5.0 µM (retest, dose inferred, filed as 0.5)
[9] = at 50.0 µM (retest, dose inferred, filed as 5.0)

With `Nc1cc2ccccc2cc1Br` the growth inhibition [1, 8] was 43% (inactive), the growth inhibition [1, 9] was 73% (active) and the growth inhibition ([1]; at 50.0 µM) was 81% (active). The growth inhibition [2, 8] was 30% (inactive), the growth inhibition [2, 9] was 62% (inactive) and the growth inhibition ([2]; at 50.0 µM) was 42.9% (inactive). The growth inhibition [3, 8] was 14% (inactive), the growth inhibition [3, 9] was 26% (inactive) and the growth inhibition ([3]; at 50.0 µM) was 71.8% (active). The growth inhibition [4, 8] was 54% (inactive), the growth inhibition [4, 9] was 44% (inactive) and the growth inhibition ([4]; at 50.0 µM) was 41.6% (inactive). The growth inhibition [5, 8] was 22% (inactive), the growth inhibition [5, 9] was 52% (inactive) and the growth inhibition ([5]; at 50.0 µM) was 74.7% (active). The growth inhibition ([6]; at 1.2 µM) was -13% (inactive), the growth inhibition ([6]; at 3.7 µM) was -17% (inactive) and the growth inhibition ([6]; at 11.0 µM) was -17% (inactive). For the same compound, the growth inhibition ([6]; at 33.0 µM) was 12% (inactive), the growth inhibition ([6]; at 100.0 µM) was 97% (active) and the growth inhibition [7, 8] was 40% (inactive). For the same compound, the growth inhibition [7, 9] was 82% (active) and the growth inhibition ([7]; at 50.0 µM) was 45% (inactive).

In the case of `CCN(CCO)CCNc1ccc(C)c2sc3ccccc3c(=O)c12`, the growth inhibition [1, 8] is reported as 36% (inactive), the growth inhibition [1, 9] is reported as 98% (active) and the growth inhibition ([1]; at 50.0 µM) is reported as 88.2% (active). For the same compound, the growth inhibition [2, 8] was 13% (inactive), the growth inhibition [2, 9] was 92% (active) and the growth inhibition ([2]; at 50.0 µM) was 90.7% (active). The growth inhibition [3, 8] was 9% (inactive), the growth inhibition [3, 9] was 98% (active) and the growth inhibition ([3]; at 50.0 µM) was 91.8% (active). The growth inhibition [4, 8] was 21% (inactive), the growth inhibition [4, 9] was 94% (active) and the growth inhibition ([4]; at 50.0 µM) was 90.8% (active). The growth inhibition [5, 8] was 6% (inactive), the growth inhibition [5, 9] was 98% (active) and the growth inhibition ([5]; at 50.0 µM) was 90.5% (active). For the same compound, the growth inhibition [7, 8] was 23% (inactive) and the growth inhibition [7, 9] was 98% (active).

For `CC(=O)OCC1OC(n2c(C)c(C(C)=O)c(-c3ccco3)c(C#N)c2=S)C(OC(C)=O)C(OC(C)=O)C1OC(C)=O` (stereo not given), the growth inhibition [1, 8] was -7% (inactive), the growth inhibition [1, 9] was -3% (inactive) and the growth inhibition ([1]; at 50.0 µM) was -9.45% (inactive) and 32.2% (inactive). For the same compound, the growth inhibition [2, 8] was 2% (inactive), the growth inhibition [2, 9] was 1% (inactive) and the growth inhibition ([2]; at 50.0 µM) was -26.9% (inactive) and 56.2% (inactive). For the same compound, the growth inhibition [3, 8] was 2% (inactive), the growth inhibition [3, 9] was 13% (inactive) and the growth inhibition ([3]; at 50.0 µM) was -4.95% (inactive) and 74.4% (active). The growth inhibition [4, 8] was 6% (inactive), the growth inhibition [4, 9] was 22% (inactive) and the growth inhibition ([4]; at 50.0 µM) was -13.6% (inactive) and 40.8% (inactive). For the same compound, the growth inhibition [5, 8] was -4% (inactive), the growth inhibition [5, 9] was 9% (inactive) and the growth inhibition ([5]; at 50.0 µM) was -25.4% (inactive) and 42.4% (inactive).

With `C=C(C)C(=O)Oc1ccc(NC(=O)c2ccccc2)ccc1=O` the growth inhibition [1, 8] was 5% (inactive) and -1% (inactive), the growth inhibition [1, 9] was 96% (active) and 95% (active) and the growth inhibition ([1]; at 50.0 µM) was 92.5% (active) and 96.7% (active). For the same compound, the growth inhibition [2, 8] was 2% (inactive) and 26% (inactive), the growth inhibition [2, 9] was 96% (active) and the growth inhibition ([2]; at 50.0 µM) was 75.2% (active) and 83.6% (active). For the same compound, the growth inhibition [3, 8] was 7% (inactive) and 19% (inactive), the growth inhibition [3, 9] was 95% (active) and 98% (active) and the growth inhibition ([3]; at 50.0 µM) was 96% (active) and 94.3% (active). The growth inhibition [4, 8] was -1% (inactive) and 1% (inactive), the growth inhibition [4, 9] was 92% (active) and the growth inhibition ([4]; at 50.0 µM) was 89.5% (active) and 83.8% (active). For the same compound, the growth inhibition [5, 8] was 5% (inactive) and 0% (inactive), the growth inhibition [5, 9] was 94% (active) and 93% (active) and the growth inhibition ([5]; at 50.0 µM) was 89.5% (active) and 93% (active).

For `CN1C(c2ccccc2)CC(=NOCc2ccccc2)CC1c1ccccc1` (stereo not given), the growth inhibition [1, 8] was 83% (active), the growth inhibition [1, 9] was 96% (active) and the growth inhibition ([1]; at 50.0 µM) was 78.5% (active). The growth inhibition [2, 8] was 94% (active), the growth inhibition [2, 9] was 97% (active) and the growth inhibition ([2]; at 50.0 µM) was 83.8% (active). The growth inhibition [3, 8] was 76% (active), the growth inhibition [3, 9] was 97% (active) and the growth inhibition ([3]; at 50.0 µM) was 88.8% (active). For the same compound, the growth inhibition [4, 8] was 65% (inactive), the growth inhibition [4, 9] was 97% (active) and the growth inhibition ([4]; at 50.0 µM) was 86.6% (active). The growth inhibition [5, 8] was 78% (active), the growth inhibition [5, 9] was 96% (active) and the growth inhibition ([5]; at 50.0 µM) was 84% (active). The growth inhibition [7, 8] was 94% (active) and the growth inhibition [7, 9] was 96% (active).

With `Fc1ccc2nc3ccccc3nc2c1` the growth inhibition [1, 8] was 3% (inactive), the growth inhibition [1, 9] was 40% (inactive) and the growth inhibition ([1]; at 50.0 µM) was 77.5% (active). The growth inhibition [2, 8] was 5% (inactive), the growth inhibition [2, 9] was 27% (inactive) and the growth inhibition ([2]; at 50.0 µM) was 49.2% (inactive). The growth inhibition [3, 8] was 0% (inactive), the growth inhibition [3, 9] was 10% (inactive) and the growth inhibition ([3]; at 50.0 µM) was 22.6% (inactive). The growth inhibition [4, 8] was -6% (inactive), the growth inhibition [4, 9] was 10% (inactive) and the growth inhibition ([4]; at 50.0 µM) was 29.5% (inactive). For the same compound, the growth inhibition [5, 8] was 5% (inactive), the growth inhibition [5, 9] was 24% (inactive) and the growth inhibition ([5]; at 50.0 µM) was 42.5% (inactive).

For `CCCCCCCCCCCCN`, the growth inhibition [1, 8] was 71% (active), the growth inhibition [1, 9] was 99% (active) and the growth inhibition ([1]; at 50.0 µM) was 77.5% (active). For the same compound, the growth inhibition [2, 8] was 65% (inactive), the growth inhibition [2, 9] was 99% (active) and the growth inhibition ([2]; at 50.0 µM) was 45% (inactive). For the same compound, the growth inhibition [3, 8] was -4% (inactive), the growth inhibition [3, 9] was 98% (active) and the growth inhibition ([3]; at 50.0 µM) was 81.8% (active). The growth inhibition [4, 8] was 73% (active), the growth inhibition [4, 9] was 100% (active) and the growth inhibition ([4]; at 50.0 µM) was 26.6% (inactive). The growth inhibition [5, 8] was 56% (inactive), the growth inhibition [5, 9] was 98% (active) and the growth inhibition ([5]; at 50.0 µM) was 79.7% (active). For the same compound, the growth inhibition ([6]; at 1.2 µM) was -14% (inactive), the growth inhibition ([6]; at 3.7 µM) was -21% (inactive) and the growth inhibition ([6]; at 11.0 µM) was -9% (inactive). For the same compound, the growth inhibition ([6]; at 33.0 µM) was -5% (inactive), the growth inhibition ([6]; at 100.0 µM) was 97% (active) and the growth inhibition [7, 8] was 70% (active). The growth inhibition [7, 9] was 100% (active) and the growth inhibition ([7]; at 50.0 µM) was 72.2% (active).

In the case of `Cc1c(-c2ccccc2)ccnc1/C=N/NC(N)=S`, the growth inhibition [1, 8] is reported as 29% (inactive), the growth inhibition [1, 9] is reported as 42% (inactive) and the growth inhibition ([1]; at 50.0 µM) is reported as 48.1% (inactive). The growth inhibition [2, 8] was 9% (inactive), the growth inhibition [2, 9] was 53% (inactive) and the growth inhibition ([2]; at 50.0 µM) was 79% (active). The growth inhibition [3, 8] was 43% (inactive), the growth inhibition [3, 9] was 58% (inactive) and the growth inhibition ([3]; at 50.0 µM) was 65.7% (inactive). For the same compound, the growth inhibition [4, 8] was 39% (inactive), the growth inhibition [4, 9] was 39% (inactive) and the growth inhibition ([4]; at 50.0 µM) was 54.4% (inactive). For the same compound, the growth inhibition [5, 8] was 49% (inactive), the growth inhibition [5, 9] was 45% (inactive) and the growth inhibition ([5]; at 50.0 µM) was 80.7% (active).
